Test results: the supplement of paper PMC3842684

Assays:
[1] = test system: P. falciparum NF54-pfs16-GFP early (I-III) stage gametocytes; assay: relative % inhibition of viable gametocyte number; higher = more gametocytocidal; settings: stage: early (I-III) gametocyte, incubation 72 h
Summary of the method: (§1)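 In 384-well poly-D-lysine imaging plates, NF54 pfs16-GFP gametocytes (magnet-isolated, early I/IIa on day 2 or late on day 8; 10% parasitaemia, 0.1% haematocrit) received compound in duplicate at 5 or 0.5 µM. Plates stood 72 h at 37°C in 5% CO2 and 5% O2, then overnight with MitoTracker Red before confocal imaging, where elongated GFP objects with MitoTracker signal above cut-off counted as viable. Relative inhibition was calculated against vehicle and positive-control wells on the same plate.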

[2] = test system: P. falciparum NF54-pfs16-GFP late (IV-V) stage gametocytes; assay: as above; settings: stage: late (IV-V) gametocyte, incubation 72 h
Summary of the method: as §1

CN1CCN(c2nc(Nc3ccc(O)cc3)nc3ccccc23)CC1
relative % inhibition ([1]; 0.5 µM): -17.7% | relative % inhibition ([1]; 5 µM): -9.15% | relative % inhibition ([2]; 0.5 µM): -10.7% | relative % inhibition ([2]; 5 µM): -15.5%

CC1=C(CC(=O)c2cccc([N+](=O)[O-])c2)C(=O)c2ccccc2C1=O
relative % inhibition ([1]; 0.5 µM): 48% | relative % inhibition ([1]; 5 µM): 60% | relative % inhibition ([2]; 0.5 µM): 39.3% | relative % inhibition ([2]; 5 µM): 54.1%

CCOC(=O)c1cnc2c(C)cccc2c1Nc1ccc(C(C)=O)cc1
relative % inhibition ([1]; 0.5 µM): -9.17% | relative % inhibition ([1]; 5 µM): 7.93% | relative % inhibition ([2]; 0.5 µM): 7.91% | relative % inhibition ([2]; 5 µM): -0.973%

Cc1ccc(OCCCCCCNCCO)c(C)c1
relative % inhibition ([1]; 0.5 µM): 2.04% | relative % inhibition ([1]; 5 µM): 30.1% | relative % inhibition ([2]; 0.5 µM): -16.2% | relative % inhibition ([2]; 5 µM): -15.5%

CCOc1ccc(-c2nonc2NC(=O)c2cccc(C)c2)cc1OCC
relative % inhibition ([1]; 0.5 µM): 31.4% | relative % inhibition ([1]; 5 µM): 94.4% | relative % inhibition ([2]; 0.5 µM): 27.6% | relative % inhibition ([2]; 5 µM): 18.4%

CC(C)(C)CC(C)(C)NCC(O)COc1ccc(Cl)cc1Cl (stereo unspecified)
relative % inhibition ([1]; 0.5 µM): 34.8% | relative % inhibition ([1]; 5 µM): 92.4% | relative % inhibition ([2]; 0.5 µM): 90.2% | relative % inhibition ([2]; 5 µM): 114%

CCOc1cc(Cl)c(C(C)NC(=O)c2ccccc2)cc1OCC (stereo unspecified)
relative % inhibition ([1]; 0.5 µM): 15.1% | relative % inhibition ([1]; 5 µM): 34.5% | relative % inhibition ([2]; 0.5 µM): 8.2% | relative % inhibition ([2]; 5 µM): 38.7%

Oc1c2c(nc3cc(-c4ccccc4)nn13)CCCC2
relative % inhibition ([1]; 0.5 µM): 3.76% | relative % inhibition ([1]; 5 µM): -0.467% | relative % inhibition ([2]; 0.5 µM): -4.66% | relative % inhibition ([2]; 5 µM): 57.1%

CCOc1cc(Cl)c(C(C)NC(=O)c2cccc(OC)c2)cc1OCC (stereo unspecified)
relative % inhibition ([1]; 0.5 µM): 24.8% | relative % inhibition ([1]; 5 µM): 60.9% | relative % inhibition ([2]; 0.5 µM): -6.93% | relative % inhibition ([2]; 5 µM): 41.6%

CCCCOc1ccc(C(=O)Nc2cc(C)on2)cc1
relative % inhibition ([1]; 0.5 µM): 3% | relative % inhibition ([1]; 5 µM): 12.9% | relative % inhibition ([2]; 0.5 µM): -7.15% | relative % inhibition ([2]; 5 µM): 17.4%

CN1CCN(c2ccc(Nc3c4ccccc4nc4ccccc34)cc2)CC1
relative % inhibition ([1]; 0.5 µM): 100% | relative % inhibition ([1]; 5 µM): 101% | relative % inhibition ([2]; 0.5 µM): 91.3% | relative % inhibition ([2]; 5 µM): 104%

CCCCCn1c(=N)n(CC(O)COc2cccc(C)c2)c2ccccc21 (stereo unspecified)
relative % inhibition ([1]; 0.5 µM): 37.7% | relative % inhibition ([1]; 5 µM): 74.5% | relative % inhibition ([2]; 0.5 µM): -3.63% | relative % inhibition ([2]; 5 µM): 56%

CC(Oc1ccc(NC(=O)c2cccs2)cc1)C(=O)c1ccc(Cl)cc1 (stereo unspecified)
relative % inhibition ([1]; 0.5 µM): 10.9% | relative % inhibition ([1]; 5 µM): 23% | relative % inhibition ([2]; 0.5 µM): 16.4% | relative % inhibition ([2]; 5 µM): 52.1%

COc1ccc(C2N(C)c3ccccc3N2C)cc1
relative % inhibition ([1]; 0.5 µM): 24.6% | relative % inhibition ([1]; 5 µM): 30.9% | relative % inhibition ([2]; 0.5 µM): 17.9% | relative % inhibition ([2]; 5 µM): -2.47%

CC1CCCCN1CCCNC(=O)c1ccc2c(c1)sc1nc(-c3ccc(F)cc3)cn12 (stereo unspecified)
relative % inhibition ([1]; 0.5 µM): 21.3% | relative % inhibition ([1]; 5 µM): 88.1% | relative % inhibition ([2]; 0.5 µM): 23.2% | relative % inhibition ([2]; 5 µM): 17.8%

FC(F)(F)c1cccc(CNC2CCN(CCc3ccccc3)CC2)c1
relative % inhibition ([1]; 0.5 µM): -2.89% | relative % inhibition ([1]; 5 µM): 82.2% | relative % inhibition ([2]; 0.5 µM): 1.32% | relative % inhibition ([2]; 5 µM): -17.4%

O=C(NNc1cc(N2CCCC2)nc(N2CCCC2)n1)c1ccccc1
relative % inhibition ([1]; 0.5 µM): -9.28% | relative % inhibition ([1]; 5 µM): -5.49% | relative % inhibition ([2]; 0.5 µM): 10.9% | relative % inhibition ([2]; 5 µM): 16.3%

COc1cc2cc(C(=O)Nc3ccccc3)c(N)nc2cc1OC
relative % inhibition ([1]; 0.5 µM): 16.8% | relative % inhibition ([1]; 5 µM): 99% | relative % inhibition ([2]; 0.5 µM): 3.1% | relative % inhibition ([2]; 5 µM): -13.4%

COc1ccc(C2c3ccc4ccccc4c3Oc3ncn(CCCN(C)C)c(=N)c32)cc1 (stereo unspecified)
relative % inhibition ([1]; 0.5 µM): 76.2% | relative % inhibition ([1]; 5 µM): -22.6% | relative % inhibition ([2]; 0.5 µM): 108% | relative % inhibition ([2]; 5 µM): 115%

O=c1cc(NC2CCN(CCCc3ccccc3)CC2)c2cc(Cl)ccc2o1
relative % inhibition ([1]; 0.5 µM): 10.6% | relative % inhibition ([1]; 5 µM): 79.8% | relative % inhibition ([2]; 0.5 µM): -5.8% | relative % inhibition ([2]; 5 µM): -6.17%

OC(CNC1CCCCC1)Cn1c2ccc(I)cc2c2cc(I)ccc21 (stereo unspecified)
relative % inhibition ([1]; 0.5 µM): 60.7% | relative % inhibition ([1]; 5 µM): 95.2% | relative % inhibition ([2]; 0.5 µM): 84.7% | relative % inhibition ([2]; 5 µM): 98.5%

Oc1c(C(Nc2ccccn2)c2cccc(Oc3ccccc3)c2)ccc2cccnc12 (stereo unspecified)
relative % inhibition ([1]; 0.5 µM): 1.66% | relative % inhibition ([1]; 5 µM): 98.2% | relative % inhibition ([2]; 0.5 µM): 18.4% | relative % inhibition ([2]; 5 µM): 97.7%

Cc1ccc2c(C)nc(Nc3nc(C)cc(-c4ccccc4)n3)nc2c1
relative % inhibition ([1]; 0.5 µM): 38% | relative % inhibition ([1]; 5 µM): 88.6% | relative % inhibition ([2]; 0.5 µM): 111% | relative % inhibition ([2]; 5 µM): 113%

N=c1n(CCN2CCCCC2)c2ccccc2n1CC(O)c1cccc(Br)c1 (stereo unspecified)
relative % inhibition ([1]; 0.5 µM): 6.75% | relative % inhibition ([1]; 5 µM): 94.5% | relative % inhibition ([2]; 0.5 µM): 25.5% | relative % inhibition ([2]; 5 µM): 55.6%

CC(C)CCNCC(O)Cn1c2ccccc2c2ccccc21 (stereo unspecified)
relative % inhibition ([1]; 0.5 µM): 23.7% | relative % inhibition ([1]; 5 µM): 102% | relative % inhibition ([2]; 0.5 µM): 19% | relative % inhibition ([2]; 5 µM): 82.9%

COCCNCC(O)Cn1c2ccc(Cl)cc2c2cc(Cl)ccc21 (stereo unspecified)
relative % inhibition ([1]; 0.5 µM): 5.62% | relative % inhibition ([1]; 5 µM): 62.7% | relative % inhibition ([2]; 0.5 µM): 52.3% | relative % inhibition ([2]; 5 µM): 96.1%

CN(C)CCNc1cc(-c2ccccc2)nc2ccccc12
relative % inhibition ([1]; 0.5 µM): -7.32% | relative % inhibition ([1]; 5 µM): -20.1% | relative % inhibition ([2]; 0.5 µM): -18.3% | relative % inhibition ([2]; 5 µM): 6.35%

Cc1ccc(N2C(=O)C3C(C2=O)C2(c4ccccc4)C(=O)C3(c3ccccc3)C(c3ccccc3)=C2c2ccccc2)cc1 (stereo unspecified)
relative % inhibition ([1]; 0.5 µM): 20.5% | relative % inhibition ([1]; 5 µM): 53.3% | relative % inhibition ([2]; 0.5 µM): 45.4% | relative % inhibition ([2]; 5 µM): 58.1%

COc1ccc(-c2nc(NC(=O)CS(=O)(=O)c3ccc(F)cc3)sc2C)cc1
relative % inhibition ([1]; 0.5 µM): 12.7% | relative % inhibition ([1]; 5 µM): 100% | relative % inhibition ([2]; 0.5 µM): 73% | relative % inhibition ([2]; 5 µM): 92.9%

OC1=C2C(=Nc3ccccc3SC2c2ccc(Br)cc2)c2ccccc21 (stereo unspecified)
relative % inhibition ([1]; 0.5 µM): 3.13% | relative % inhibition ([1]; 5 µM): 35.9% | relative % inhibition ([2]; 0.5 µM): 71.4% | relative % inhibition ([2]; 5 µM): 73%

O=C(Nc1ccc(C23CC4CC(CC(c5ccccc5)(C4)C2)C3)cc1)c1cccs1
relative % inhibition ([1]; 0.5 µM): -8.5% | relative % inhibition ([1]; 5 µM): 12.3% | relative % inhibition ([2]; 0.5 µM): 12.9% | relative % inhibition ([2]; 5 µM): 31.6%

COc1ccc(-c2cc3c(nn2)-c2ccccc2C3=O)cc1
relative % inhibition ([1]; 0.5 µM): -10.8% | relative % inhibition ([1]; 5 µM): 81.1% | relative % inhibition ([2]; 0.5 µM): 87.4% | relative % inhibition ([2]; 5 µM): 96.1%

COCCN(C(=O)Cc1cccs1)C(C(=O)NCc1ccc(OC)cc1)c1ccc(C(C)C)cc1 (stereo unspecified)
relative % inhibition ([1]; 0.5 µM): 25.1% | relative % inhibition ([1]; 5 µM): 5.52% | relative % inhibition ([2]; 0.5 µM): 13.7% | relative % inhibition ([2]; 5 µM): -1.94%

COc1cccc(C(=O)NC(c2ccc(C)cc2)c2cc(Cl)c3cccnc3c2O)c1 (stereo unspecified)
relative % inhibition ([1]; 0.5 µM): 12.4% | relative % inhibition ([1]; 5 µM): 82.5% | relative % inhibition ([2]; 0.5 µM): 46.5% | relative % inhibition ([2]; 5 µM): 65.2%
